Hit rate of the full screen: of about 300,000 compounds, about 37,000 (12%) were called active. Only a selection was taken, and actives are over-represented in it overall. Unmarked numbers belong to inactive results. Cut-off read from the data, not from the text of the source: active = max response mostly above about 13% (no sharp cut-off); inactive = mostly below about 14%.

The assay can be described thus: Cycloheximide Counterscreen for Small Molecule Inhibitors of Shiga Toxin. Note: read at 38.3 µM for the half of the compounds with a filed dose; 0% is about no effect. The note with it: cell reporter, cycloheximide protein synthesis inhibition counterscreen; active compounds read high. (Counterscreens check selectivity or assay interference.)
`Cc1nnc(SCC(=O)N2CCc3ccccc32)n1-c1ccccc1`: the max response was -1.58%. For `COc1ccc(NS(=O)(=O)c2ccc(NC(=O)c3ccc(N(C)S(C)(=O)=O)cc3)cc2)cc1`, the max response is -6.86%. On to `COc1ccc(CN2C3CCCC2CC(NC(=O)c2cccc(F)c2)C3)cc1` (stereo not drawn), for which the max response is -1.01%. As to `Cc1cs/c(=N\N=C\c2ccc(O)cc2)n1Cc1ccco1`, the max response was 21.5% (active).

With `CN(Cc1ccccc1)C(=O)COC(=O)c1ccccc1Nc1ccccc1`, the max response is -1.45%. Turning to `O=C(CCC(=O)OCc1ccc(Cl)cc1)Nc1ccccc1`, the max response was -2.49%. On to `CC(C)n1cnc2c(Nc3cccc(Cl)c3)nc(N(CCO)CCCO)nc21`, for which the max response was -7.35%. Take `Cc1ccccc1CN1CCC(C(=O)Nc2ccc(Oc3cccnc3)cc2)CC1`: the max response was 1.17%. Consider `Cc1cc(OC(C)C(=O)Nc2ccc(S(=O)(=O)Nc3onc(C)c3C)cc2)cc(C)c1Cl` (stereo not drawn), for which the max response is -2.3%. Consider `C[C@@H](O)[C@@H]1NC(=O)[C@H](CCCCN)NC(=O)[C@H](Cc2c[nH]c3ccccc23)NC(=O)[C@H](Cc2ccccc2)NC(=O)[C@H](Cc2ccccc2)NC(=O)[C@H](CC(N)=O)NC(=O)[C@H](CCCCN)NC(=O)[C@@H](NC(=O)[C@@H]2CCCN2)CSSC[C@@H](C(=O)N[C@@H](CCCCN)C(=O)O)NC(=O)[C@H](CO)NC(=O)[C@H](CO)NC(=O)[C@H](Cc2ccccc2)NC1=O`, for which the max response was -1.5%.

`N#CCC(=O)NC1CCC(CC2CCC(NC(=O)CC#N)CC2)CC1` (stereo not drawn): the max response is -6.39%. For `Cc1cc(N2CCN(c3ccccc3)CC2)nc(N2CCOCC2)n1` the value was -2.2%. In the case of `O=C(Nc1ccccc1-c1ccccc1)c1cccs1`, the max response is 5.16%. Consider `O=C(CCN1C(=O)C2C3CCC(C3)C2C1=O)Nc1ccc(Cl)cc1Cl` (stereo not drawn), for which the max response was 3.53%. `NS(=O)(=O)c1ccc(CNC(=O)c2cccc(Oc3ccccc3)c2)cc1`: the max response was 1.56%. As for `Cc1cc(-n2nc(C)cc2C)n2ncc(-c3ccccc3)c2n1`, the max response was 42.3% (active). In the case of `COc1ccc(C(=O)CSc2nnnn2C)c(OC)c1`, the max response is -3.16%. In the case of `Cc1cccc(NC(=O)NC(=S)NC(=O)c2ccccc2)c1`, the max response is 42.2% (active). Turning to `Cc1ccnc(N2C(=O)c3ccccc3C2Nc2ccc3c(c2)OCCO3)c1` (stereo not drawn), the max response is 42.1% (active). Consider `COc1ccc(N(Cc2ccc(N(C)C)cc2)C(=O)c2ccc(S(C)(=O)=O)cc2)cc1`, for which the max response was -1.82%. As to `Cc1ccc(C(=O)COC(=O)CCN2C(=O)C3C4CCC(C4)C3C2=O)cc1C` (stereo not drawn), the max response is 11.1%. Turning to `Cc1ccc(C(=O)N(CN2CCCC2=O)c2ccc(F)cc2)cc1`, the max response was 11.4% (active). As for `Clc1ccc(-c2ncc3ccccn23)c(Cl)c1`, the max response is -0.544%. With `CC(=O)Nc1ccc(S(=O)(=O)N(C)c2nc3ccccc3nc2Cl)cc1`, the max response was 18%. With `CC(CCn1cccn1)NC(=O)CCc1nnc(CCc2ccccc2)o1` (stereo not drawn), the max response was 5.1%. Take `CCCCN1C(=O)/C(=C2/C=CC=CN2C)SC1=S`: the max response is 18.7% (active).

For the molecule `O=C(N/N=C\c1cccc(Br)c1)c1ccccc1-n1cccc1`, the max response was 1.75%. As for `Cc1cc(C)n(C(=O)c2ccc(S(=O)(=O)N3CCCC3)cc2)n1`, the max response was -2.32%. Consider `CC(=O)Nc1c2c(nn1-c1ccc(C)cc1C)CS(=O)C2` (stereo not drawn), for which the max response is -1.87%. `CCc1ccc(NC(=O)CN2CCC(C(=O)c3ccc(OC)cc3)CC2)cc1`: the max response was -4.07%. Consider `Cc1ccc(CNC(=O)CSc2nnc3c(n2)[nH]c2ccc(F)cc23)cc1`, for which the max response is -7.47%. Regarding `Cc1ccc(S(=O)(=O)NC2CCCCCC2)cc1C(N)=O`, the max response was -1.91%. As to `CCCCn1nc(C(=O)N2CCc3ccccc32)c2ccccc2c1=O`, the max response is 1.07%. For the molecule `C=CCNC(=O)c1csc(-c2ccccc2)n1`, the max response is 28.5% (active). On to `Cc1nc(Cl)cc(N/N=C/c2ccccc2)n1`, for which the max response is 9.02% (active). `CCCCNC(=O)C1CCC(=O)N1CCc1ccccc1` (stereo not drawn): the max response was -3.51%. For the molecule `O=C1C(=O)N(CCCO)C(c2ccccc2)/C1=C(\O)c1ccc(Br)cc1` (stereo not drawn), the max response was 0.724%. In the case of `CCOc1ccc(OCc2cccc(C(=O)N(CC)CC)c2)cc1`, the max response was 47.9% (active). For `Cc1cc2ccccn2c1C(=O)c1cccc(F)c1` the value was -1.02%; for `CSc1ccc(S(=O)(=O)N2CCC(C(=O)NCc3ccncc3)CC2)cc1`, -2.48%. For `COc1ccccc1N1CCN(C(=O)CSc2ncnc3c2cnn3-c2ccc(C)c(C)c2)CC1` the value was 44.7% (active); for `COc1ccc(C(C(=O)NC2CCCCC2)N(C(=O)c2snc(C(N)=O)c2N)c2ccccc2OC)cc1` (stereo not drawn), -4.3%. Regarding `CCc1nn(CC(=O)N2CCN(c3cc(C)ccc3C)CC2)c(=O)c2cc3occc3n12`, the max response was -8.63%. As for `CN1CCN(CCCCOc2ccccc2-c2ccccc2)CC1`, the max response was -2.52%. Regarding `CC(C)OCCCNC(=O)c1ccc(C2SCC(=O)N2Cc2ccco2)cc1` (stereo not drawn), the max response is -3.14%. As for `Cn1c(=NC(=O)c2cnccn2)sc2ccccc21`, the max response was 26% (active). In the case of `CCOC(=O)C(Cc1ccc(N)cc1)N1C(=O)c2ccccc2C1=O` (stereo not drawn), the max response is 15%. With `Oc1ccc(-c2c(-c3ccccc3)nn3c(C(F)(F)F)cc(C(F)(F)F)nc23)cc1`, the max response was -7.49%.

As for `Cc1ccc(NC(=O)c2sc3nc(N)c(C#N)cc3c2N)cc1`, the max response was 41% (active). For `NS(=O)(=O)c1ccccc1NC(=O)c1c(O)c2ccccc2[nH]c1=O` the value was 41.2% (active). Turning to `CC(C)(C)OC(=O)N/N=C/c1cn(-c2ccccc2)nc1-c1cccnc1`, the max response is 17%. For the molecule `Cc1ccc(CNS(=O)(=O)c2ccc3c(c2)N(C)CCO3)cc1`, the max response was 13.9%. For the molecule `Cn1c(=NC(=O)c2ccco2)sc2cccc(F)c21`, the max response is 72.9% (active).

As to `COc1ccccc1-c1nc(SC)n[nH]1`, the max response is 23.3% (active).

In the case of `CCC1C/C(=C/c2cccs2)C(=O)/C(=C/c2cccs2)C1` (stereo not drawn), the max response was -1.72%. Turning to `CCc1cc(=O)oc2c(C)c(OCC(=O)NCCN3CCOCC3)ccc12`, the max response was 1.6%. For the molecule `Cc1ccc(S(=O)(=O)N(C)C)cc1NC(=O)/C=C/c1cccs1`, the max response was -3.65%. On to `Cc1cc(C(=O)NCCc2ccc(Cl)cc2)n(-c2ccccc2)n1`, for which the max response was -0.868%. In the case of `Cc1cc2oc(=O)cc(CN3CCN(Cc4ccccc4)CC3)c2cc1C`, the max response is 1.14%. Consider `COCCN(C(=O)CCC(=O)Nc1nccs1)C(C(=O)NCCC(C)C)c1ccc(F)cc1` (stereo not drawn), for which the max response is -2.06%. For `NC(=O)c1ccc(Nc2ccc3c(c2)CCC3)c([N+](=O)[O-])c1` the value was -2.88%; for `COc1ccc(N(C)C(=O)CCS(=O)(=O)c2cccc3nsnc23)cc1`, 3.71%.

`CC(C)C(=O)Nc1ccc2oc(=O)ccc2c1`: the max response is -3.4%. For the molecule `COc1ccc(-c2nc3cnccn3c2NC(C)(C)CC(C)(C)C)cc1O`, the max response was -1.64%.

Turning to `Cc1oc2nc(SCC(=O)Nc3ccc(S(N)(=O)=O)cc3)nc(NC(=O)c3ccccc3)c2c1C`, the max response was -2.02%.

For the molecule `CC(=O)c1cc(C#N)c(N2CC(C)OC(C)C2)nc1C` (stereo not drawn), the max response is -2.5%. For `CC(C)c1c(C(=O)N/N=C/c2ccccc2C(=O)O)nnn1-c1nonc1N`, the max response was 23.4%. Take `O=C(CN(CC1CCCO1)C(=O)CNS(=O)(=O)c1ccc(Cl)cc1)NCc1ccccc1` (stereo not drawn): the max response was -3.57%.

`Cc1ccc(/C=N/NC(=S)Nc2cccc(S(=O)(=O)N(C)C)c2)o1`: the max response was 11.3%.

With `CCCC(=O)N=c1sc2cccc(F)c2n1C`, the max response is -3.69%. Consider `COc1ccc(-c2ccc(C3C4C=CCCC4(C)C(=O)N3Cc3ccccc3)c(F)c2)cc1OC` (stereo not drawn), for which the max response is 12.4%. Take `O=C1COc2ccc(S(=O)(=O)Nc3ccc(OC(F)(F)F)cc3)cc2N1`: the max response is -6.66%. `CNC(=O)/C(C#N)=C/c1c(F)cccc1Cl`: the max response was 15.7% (active).

With `Cc1n[nH]c(C)c1S(=O)(=O)N1CCCC(C(=O)Nc2ccc(Br)cc2)C1` (stereo not drawn), the max response was -4.38%.

For `Cc1cccc(C)c1OCCN1CCOCC1`, the max response was 0.405%. For `Cn1c(C(=O)N2CCCC(C(=O)NCc3ccccc3)C2)cc2sccc21` (stereo not drawn) the value was 3.91%.

In the case of `COc1cc2nc(Cl)nc(NCCO)c2cc1OC`, the max response is -1.72%.

Take `Cc1cc(Cl)ccc1C(=O)C1CCCN(C(=O)CCN2CCCO2)C1` (stereo not drawn): the max response is -2.88%. As for `NC(=NC(=O)c1ccccc1)N1CCOCC1`, the max response was -1.9%. Take `O=C(NCCCN1CCOCC1)c1ccccc1NS(=O)(=O)c1ccc(Br)cc1`: the max response is 2.08%. With `Cc1ccc(NC(=O)NC2CCCCC2)cc1S(=O)(=O)N1CCOCC1`, the max response is -2.12%. As to `OC(COc1ccc(CN2CCSCC2)cc1)CN1CCCCC1` (stereo not drawn), the max response was 0.684%. Turning to `Cc1cc2c(cc1C)NC(c1ccccn1)C1=C(CC(C)(C)CC1=O)N2` (stereo not drawn), the max response was 28% (active). For `Cc1ccc(NS(=O)(=O)c2ccc(C(C)(C)C)cc2)cn1` the value was -1.83%; for `COc1cc(C)cc(CN2CCC(Cc3ccccc3)CC2)c1O`, -8.91%.

Take `Cc1ccnc(N2CCCC(C(=O)NC3CC3)C2)n1` (stereo not drawn): the max response is -3.55%. For `N=c1c2c(-c3ccccc3)c(-c3ccccc3)n(Cc3ccccc3)c2ncn1CCCO` the value was -6.29%; for `N/C(=N\OC(=O)COc1ccc([N+](=O)[O-])cc1)c1ccc(Br)cc1`, 6.76%. As for `CCOC(=O)c1ccc(NC(=O)Cn2cnc3cc(C)c(C)cc32)cc1`, the max response is 6.04%. Turning to `O=S(=O)(c1cccs1)N1CCc2ccccc2C1`, the max response was -2.33%.

`CCCCNC(=S)NNC(=O)c1cc(C)on1`: the max response is -1.9%. Regarding `CCCS(=O)(=O)N1CCC(CCOc2ccccc2)(C(=O)OCC)CC1`, the max response is -1.66%.

In the case of `CC(=O)N1C(=O)C2(Nc3ccccc3N2)c2ccccc21`, the max response was -2.2%.

Values taken from PubChem BioAssay AID2314 (National Center for Advancing Translational Sciences (NCATS), 2010).
